In ChEMBL document CHEMBL1961873, “Compounds: GSK PKIS; Assays: Nanosyn kinase panel” (2012):
Several values for one entry are separate records, joined by “and”; a condition that tells them apart may be missing. Identical values can stand only once.

Tests used:
[1] = molecular target: Sphingosine kinase 1 (Homo sapiens) (UniProt Q9NYA1); details: at 1 µM;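 further: mean SPHK1 inhibition value reported from the GSK PKIS kinase panel screen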
[2] = molecular target: T1, Sphingosine kinase 2 (Homo sapiens) (UniProt Q9NRA0); details: at 0.1 µM
T1 sequence (whole entry): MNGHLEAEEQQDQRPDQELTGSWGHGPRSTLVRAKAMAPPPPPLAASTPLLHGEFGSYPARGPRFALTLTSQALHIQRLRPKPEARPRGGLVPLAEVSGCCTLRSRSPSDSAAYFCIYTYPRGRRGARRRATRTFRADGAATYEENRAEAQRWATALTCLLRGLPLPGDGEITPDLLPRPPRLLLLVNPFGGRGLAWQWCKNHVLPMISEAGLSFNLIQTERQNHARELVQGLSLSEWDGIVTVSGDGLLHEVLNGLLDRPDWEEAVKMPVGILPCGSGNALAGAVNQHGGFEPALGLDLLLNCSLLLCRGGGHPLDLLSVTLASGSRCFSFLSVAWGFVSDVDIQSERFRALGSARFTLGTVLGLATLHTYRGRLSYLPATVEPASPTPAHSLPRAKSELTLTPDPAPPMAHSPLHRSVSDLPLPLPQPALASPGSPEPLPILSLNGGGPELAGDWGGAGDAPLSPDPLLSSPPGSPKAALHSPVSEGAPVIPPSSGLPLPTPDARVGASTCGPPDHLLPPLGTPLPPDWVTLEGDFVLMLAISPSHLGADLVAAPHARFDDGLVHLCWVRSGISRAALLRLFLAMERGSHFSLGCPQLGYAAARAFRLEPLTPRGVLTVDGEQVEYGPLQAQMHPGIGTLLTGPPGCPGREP

[3] = molecular target: T1, Sphingosine kinase 2 (Homo sapiens); details: at 1 µM
[4] = molecular target: Casein kinase II subunit alpha (Homo sapiens) (UniProt P68400); details: at 0.1 µM
Sequence of Casein kinase II subunit alpha (Homo sapiens) (P68400 whole entry, looked up): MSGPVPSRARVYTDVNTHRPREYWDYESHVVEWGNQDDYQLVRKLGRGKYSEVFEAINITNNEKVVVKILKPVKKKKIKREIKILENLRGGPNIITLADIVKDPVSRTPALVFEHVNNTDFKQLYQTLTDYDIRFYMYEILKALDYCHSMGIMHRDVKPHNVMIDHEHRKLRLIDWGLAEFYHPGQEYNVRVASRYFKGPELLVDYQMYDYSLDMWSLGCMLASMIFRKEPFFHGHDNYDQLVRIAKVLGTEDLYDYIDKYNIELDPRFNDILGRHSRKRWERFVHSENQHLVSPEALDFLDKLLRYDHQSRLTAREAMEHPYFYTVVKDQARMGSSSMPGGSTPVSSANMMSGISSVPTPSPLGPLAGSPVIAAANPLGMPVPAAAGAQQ

[5] = molecular target: Casein kinase II subunit alpha (Homo sapiens) (UniProt P68400); details: at 1 µM
[6] = molecular target: T2, Inhibitor of nuclear factor kappa-B kinase subunit alpha (Homo sapiens) (UniProt O15111); details: at 0.1 µM
T2 sequence (whole entry): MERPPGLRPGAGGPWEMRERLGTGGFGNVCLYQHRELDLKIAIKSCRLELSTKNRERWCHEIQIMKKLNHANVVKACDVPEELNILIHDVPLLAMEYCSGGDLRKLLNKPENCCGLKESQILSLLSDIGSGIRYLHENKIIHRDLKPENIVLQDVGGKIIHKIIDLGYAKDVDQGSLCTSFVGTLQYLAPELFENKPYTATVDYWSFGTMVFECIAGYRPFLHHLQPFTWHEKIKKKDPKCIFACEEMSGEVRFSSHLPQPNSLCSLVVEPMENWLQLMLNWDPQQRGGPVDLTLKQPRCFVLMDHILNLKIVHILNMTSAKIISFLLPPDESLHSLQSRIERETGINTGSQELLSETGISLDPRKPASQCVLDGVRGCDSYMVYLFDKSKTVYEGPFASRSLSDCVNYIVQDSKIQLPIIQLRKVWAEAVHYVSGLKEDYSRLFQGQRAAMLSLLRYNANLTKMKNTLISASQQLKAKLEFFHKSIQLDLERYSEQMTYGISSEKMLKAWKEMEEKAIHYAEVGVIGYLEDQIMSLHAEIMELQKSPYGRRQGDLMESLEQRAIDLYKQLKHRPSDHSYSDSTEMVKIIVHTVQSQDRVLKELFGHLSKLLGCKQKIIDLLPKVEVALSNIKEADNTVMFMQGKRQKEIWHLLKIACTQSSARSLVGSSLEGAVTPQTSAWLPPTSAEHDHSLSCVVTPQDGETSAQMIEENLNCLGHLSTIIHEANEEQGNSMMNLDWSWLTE

[7] = molecular target: T2, Inhibitor of nuclear factor kappa-B kinase subunit alpha (Homo sapiens); details: at 1 µM
[8] = molecular target: T3, Inhibitor of nuclear factor kappa-B kinase subunit beta (Homo sapiens) (UniProt O14920); details: at 0.1 µM
T3 sequence (whole entry): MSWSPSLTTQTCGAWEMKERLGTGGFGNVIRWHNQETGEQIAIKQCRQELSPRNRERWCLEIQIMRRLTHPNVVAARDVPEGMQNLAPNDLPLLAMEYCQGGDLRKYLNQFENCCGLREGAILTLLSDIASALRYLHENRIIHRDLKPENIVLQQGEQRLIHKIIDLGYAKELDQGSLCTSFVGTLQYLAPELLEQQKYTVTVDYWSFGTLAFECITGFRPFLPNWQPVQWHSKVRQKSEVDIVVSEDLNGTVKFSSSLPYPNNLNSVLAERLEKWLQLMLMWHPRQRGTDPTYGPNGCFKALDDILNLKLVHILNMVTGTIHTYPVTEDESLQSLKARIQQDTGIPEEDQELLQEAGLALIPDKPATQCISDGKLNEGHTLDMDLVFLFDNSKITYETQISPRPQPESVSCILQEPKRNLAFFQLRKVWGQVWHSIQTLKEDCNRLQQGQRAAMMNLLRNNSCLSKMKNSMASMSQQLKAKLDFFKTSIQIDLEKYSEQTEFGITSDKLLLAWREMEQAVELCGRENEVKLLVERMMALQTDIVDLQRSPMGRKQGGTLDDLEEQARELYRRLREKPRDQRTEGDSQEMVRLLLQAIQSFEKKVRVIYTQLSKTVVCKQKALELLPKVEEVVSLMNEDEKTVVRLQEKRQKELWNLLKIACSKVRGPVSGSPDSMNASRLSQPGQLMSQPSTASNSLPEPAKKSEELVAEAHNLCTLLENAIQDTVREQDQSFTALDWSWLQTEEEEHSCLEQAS

[9] = molecular target: T3, Inhibitor of nuclear factor kappa-B kinase subunit beta (Homo sapiens); details: at 1 µM
[10] = molecular target: T4, Inhibitor of nuclear factor kappa-B kinase subunit epsilon (Homo sapiens) (UniProt Q14164); details: at 0.1 µM;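 further: mean inhibition of IKKε reported, from the GSK PKIS dataset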
T4 sequence (whole entry): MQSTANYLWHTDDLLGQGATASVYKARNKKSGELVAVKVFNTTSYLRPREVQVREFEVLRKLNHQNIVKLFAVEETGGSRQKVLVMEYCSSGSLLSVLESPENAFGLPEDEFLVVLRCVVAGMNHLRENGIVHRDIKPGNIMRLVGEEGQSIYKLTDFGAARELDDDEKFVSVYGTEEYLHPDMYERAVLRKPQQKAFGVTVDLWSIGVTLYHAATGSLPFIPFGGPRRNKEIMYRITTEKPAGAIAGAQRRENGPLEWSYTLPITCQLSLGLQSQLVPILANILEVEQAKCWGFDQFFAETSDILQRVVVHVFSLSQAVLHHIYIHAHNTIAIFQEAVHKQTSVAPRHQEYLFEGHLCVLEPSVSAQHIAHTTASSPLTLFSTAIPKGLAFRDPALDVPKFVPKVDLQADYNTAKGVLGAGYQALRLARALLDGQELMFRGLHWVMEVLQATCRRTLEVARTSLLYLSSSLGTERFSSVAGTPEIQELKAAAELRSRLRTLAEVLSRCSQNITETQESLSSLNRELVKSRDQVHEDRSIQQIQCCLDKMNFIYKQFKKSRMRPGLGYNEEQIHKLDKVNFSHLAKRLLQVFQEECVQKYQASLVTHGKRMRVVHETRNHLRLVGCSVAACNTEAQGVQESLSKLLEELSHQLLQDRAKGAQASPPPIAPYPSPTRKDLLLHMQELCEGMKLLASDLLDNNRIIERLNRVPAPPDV

Sequence of Sphingosine kinase 1 (Homo sapiens) (Q9NYA1 whole entry): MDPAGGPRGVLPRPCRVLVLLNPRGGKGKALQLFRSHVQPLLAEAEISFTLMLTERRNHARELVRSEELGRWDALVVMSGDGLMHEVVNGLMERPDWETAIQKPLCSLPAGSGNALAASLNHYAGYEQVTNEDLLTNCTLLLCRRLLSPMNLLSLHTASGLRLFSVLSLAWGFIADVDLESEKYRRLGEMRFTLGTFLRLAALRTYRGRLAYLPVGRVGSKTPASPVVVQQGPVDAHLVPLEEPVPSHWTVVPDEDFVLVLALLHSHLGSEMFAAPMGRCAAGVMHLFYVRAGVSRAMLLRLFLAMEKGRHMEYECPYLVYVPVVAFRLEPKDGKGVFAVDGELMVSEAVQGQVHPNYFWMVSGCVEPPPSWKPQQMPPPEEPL

Structure (SMILES) | inhibition [1] | inhibition [2] | inhibition [3] | inhibition [4] | inhibition [5] | inhibition [6] | inhibition [7] | inhibition [8] | inhibition [9] | inhibition [10]
COc1cccc(Nc2nccc(-c3cnn4ncccc34)n2)c1 | -2.02% | 0.58% | -1.48% | 8.12% | 40.9% | 11.6% | 53.6% | 5.19% | 27.1% | 3.06%
CS(=O)(=O)CCNCc1ccc(-c2ccc3ncnc(Nc4ccc(OCc5cccc(C(F)(F)F)c5)cc4)c3c2)o1 | 0.32% | 0.1% | 0.04% | 5.1% | 4.66% | 3.34% | 4.53% | 4.47% | 8.68% | 4.74%
Nc1nonc1-c1nc2cnccc2n1C1CC1 | -2.58% and -3.16% | 0.27% and 0.67% | 0.49% and 1.53% | 1.54% and 1.55% | 1.9% and 1.11% | 6.14% and 3.82% | 1.6% and 3.39% | 4.31% and 2.15% | 1.3% and 3.29% | 3.18% and 3.84%
CC1=C(C(=O)Nc2ccc3[nH]ncc3c2)C(c2ccc(F)cc2)N=C(c2ccc(C(F)(F)F)nc2)N1 (stereo not given) | 2.01% | 0% | -2.07% | 2.45% | 2.14% | 7.64% | -0.7% | 2.1% | -0.37% | 2.04%
Cc1nnc(-c2cccc(-c3ccc(C(=O)NCC4CC4)cc3)c2)o1 | -1.04% | 0.67% | -1.45% | 5.98% | 8.99% | -9.01% | -3.16% | 6.42% | 5.6% | 7.79%
Cc1c2ccc(N(C)c3ccnc(Nc4cccc(S(N)(=O)=O)c4)n3)cc2nn1C | 1.41% | -0.17% | 0% | 0.52% | 0.25% | 7.99% | 3.93% | 5.79% | 5.44% | 4.78%
CC1(C)CC(n2cnc(-c3ccc(F)cc3)c2-c2ccnc(N)n2)CC(C)(C)N1 | 10.6% | 3.82% | -2.43% | 1.44% | 7.38% | 1.15% | 1.35% | -0.17% | -1.15% | 0.1%
CN(C)CCNC(=O)Nc1ccc(N(C)c2ccnc(Nc3ccc(CS(C)(=O)=O)cc3)n2)cc1 | -1.23% | -0.06% | 2.33% | 2.94% | 0.31% | 2.05% | 0.39% | 7.67% | 1.94% | 3.33%
NS(=O)(=O)c1ccc(N/N=C2\C(=O)Nc3ccc(C(=O)NCc4ccncc4)cc32)cc1 | 0.35% | 2.9% | -0.04% | 4.7% | 13.1% | 2.72% | 0.67% | 5.86% | 5.23% | 14.4%
N#Cc1ccc2c(-c3ccnc(NC4CC4)n3)c(-c3ccc(F)cc3)nn2c1 | 0.88% | -0.39% | 0.05% | 2.7% | 1.8% | 3.97% | -0.5% | 2.19% | 0.5% | 1.8%
CN1CCC(n2cnc(-c3ccc(F)cc3)c2-c2ccnc(NCCO)n2)CC1 | -1.28% | 0.37% | -1.92% | 4.78% | 13.2% | 2.6% | 6.82% | 5.84% | 6.36% | 7.53%
Fc1ccc(Nc2nccc(-c3c(-c4ccc(C(F)(F)F)cc4)nn4ncccc34)n2)cc1F | -1.66% | -0.99% | -0.13% | 2.02% | 1.28% | 9.17% | 4.1% | 5.58% | 3.19% | 2.59%
O=C(O[C@H]1CN[C@H](C#Cc2cc3ncnc(Nc4ccc5c(ccn5Cc5cc(F)ccc5F)c4)c3s2)C1)N1CCOCC1 | -2.46% | 0% | 1.37% | 7.47% | 0.25% | 8.85% | 10.1% | 7.42% | 9.24% | 6.23%
CCOc1ccc2c(-c3ccnc(Nc4cc(OC)cc(C(F)(F)F)c4)n3)cnn2n1 | 1.71% | 4.25% | 0% | 4.76% | 15.3% | -1.77% | 4.02% | -0.06% | -2.55% | 2.74%
CCS(=O)(=O)c1ccc(OC)c(Nc2ncc(-c3cccc(F)c3)o2)c1 | 0.12% | -0.46% | 0% | 15.4% | 46.8% | 9.53% | 11% | 6.88% | 9.91% | 10.8%
